FLuc inh: Firefly luciferase inhibition profiling of diverse chemical library using quantitative high-throughput screening; AID 1347043, 2019; purified P. pyralis luciferase, luminescence, biochemical; hit rate 2.5% among 76,000; Potency, µM (highest dose often 115 µM), hits mostly inhibitors; note: nearly all actives have a fitted effect of over 65% in size
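Luminescence read by CCD imager after adding enzyme (10nM final) to wells holding compound, titrated in qHTS. Substrates 10uM each D-luciferin and ATP; buffer 50mM Tris acetate pH 7.5, 10mM Mg acetate, Tween-20, BSA.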
NIH3T3 tox: Cytotoxic Profiling in NIH 3T3 Cell Line of Diverse Libraries Using Quantitative High-Throughput Screening; hit rate 4.3% among 94,000; Potency, µM (doses to about 96.7 µM), hits mostly inhibitors; NIH 3T3 viability, CellTiter-Glo ATP luminescence, 48-72 h; AID 1345082, 2018; note: nearly all actives have a fitted effect of over 55% in size
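Cytotoxicity was measured by CellTiter-Glo ATP luminescence after 48 or 72 h compound exposure at 37 °C. Mouse NIH 3T3 fibroblasts were seeded at 400 cells/well and dosed by 23 nL pin transfer.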
NPR1 antag: Natriuretic polypeptide receptor (hNpr1) antagonism - Primary qHTS. HEK293 hNpr1 GloSensor cGMP, ANP-stimulated luminescence. hit rate 1.6% among 76,000. Potency, µM (highest dose often 46.3 µM), usual class: inhibitors. Atrial natriuretic peptide receptor 1 (Homo sapiens), P16066; calls by dose curve; note: nearly all actives have a fitted effect of over 60% in size
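Compound pre-incubated 30 min at room temperature on GloSensor-loaded HEK293 cells stably carrying hNpr1 and the pGS-40F cGMP biosensor. Stimulation uses hNppA at 0.1 nM final; luminescence is taken at baseline and 20 min post-agonist.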
GPT2 inh: Primary qHTS assay for inhibitors of Glutamate pyruvate transaminase 2 (GPT2) | hit rate 0.25% among 100,000 | AID 1671188, 2021 | Alanine aminotransferase 2 (Homo sapiens), Q8TD30 | Potency, µM (titrated, usually from 57.7 µM), actives largely listed as inhibitors | Recombinant GPT2, coupled pyruvate oxidase/HRP Amplex Red fluorescence; note: nearly all actives have a fitted effect of over 60% in size
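Fluorescence read-out: pyruvate from GPT2 turnover coupled to pyruvate oxidase, HRP and Amplex Red (0.2mM ThPP, 0.2U/mL PO and HRP, 50uM Amplex final). Substrates 250uM a-KG, 2mM L-alanine; enzyme 10ng/uL; 30 min RT.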
HEK293 tox: Cytotoxic Profiling in HEK 293 Cell Line of Diverse Libraries Using Quantitative High-Throughput Screening; hit rate 6.6% among 94,000; HEK 293 viability, ATP luminescence (CellTiter-Glo), 48-72 h; Potency, µM (titrated, usually from 115 µM), actives largely listed as inhibitors; note: nearly all actives have a fitted effect of over 60% in size
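250 HEK 293 cells/well; compound by pintool; incubated 48 or 72 hr at 37 degree Celsius; CellTiter-Glo added, 10 min RT, luminescence imaged.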
A number is an active result; ! = a repeat was not active. The list is not random: actives were taken first. Their share in the collection is about 10%. Unless noted, calls come from the whole dose curve; as a rule, active = well fitted curve in the direction sought with a large enough effect; inconclusive = small, poorly fitted or top-dose-only effect, or another doubt; inactive = no such curve, though single readings can be large; an effect the other way counts as inactive or inconclusive.

For Cc1cc(Cl)ccc1OCCN1CCN(CC2(O)CCCNC2)CC1 (centres undefined) the results were FLuc inh inactive, NIH3T3 tox 22.4µM, NPR1 antag inactive, GPT2 inh inactive and HEK293 tox 12.6µM.
Screening N#Cc1ccc2nc([C@H]3CCN(Cc4ccccc4)C3)[nH]c2c1 returned FLuc inh inconclusive, NIH3T3 tox 40µM, NPR1 antag inactive, GPT2 inh inactive and HEK293 tox 50µM.
For O=C(Cc1ccc(F)cc1)NC1CCN(c2nccc(Nc3ccccc3Cl)n2)CC1 the results were NIH3T3 tox inconclusive, GPT2 inh inactive and HEK293 tox inconclusive.
O=c1n(-c2ccc(C(F)(F)F)cc2)nc2n1CCN(Cc1cccc3ccccc13)C2 was read as FLuc inh inactive, NIH3T3 tox inconclusive, NPR1 antag inactive, GPT2 inh inactive and HEK293 tox 28.2µM!.
For Cc1ccc(-c2c(C(=O)NCCc3ccc(Cl)cc3)nc3sccn23)cc1 the results were NIH3T3 tox inconclusive, GPT2 inh inactive and HEK293 tox 35µM.
For CCCOc1ccccc1C(C)Nc1nc(-c2cccnc2)nc2c1CNC2 (centres undefined) the results were FLuc inh inactive, NIH3T3 tox inconclusive, NPR1 antag inactive, GPT2 inh inactive and HEK293 tox 79µM.
Screening COc1ccc(-c2cnc3[nH]cc(CC(=O)N4CCOCC4)c3c2)cn1 returned FLuc inh inconclusive, NIH3T3 tox 25µM, NPR1 antag inactive, GPT2 inh inconclusive and HEK293 tox inconclusive.
`CC(=O)NC1(C)CN(c2cccc(C(F)(F)F)c2)C1` gave FLuc inh inactive, NIH3T3 tox inconclusive, NPR1 antag inactive, GPT2 inh inactive and HEK293 tox inconclusive.
Screening CCn1ccc(C(=O)N2CCC3(CC2)NCCc2c3[nH]c3ccc(OC)cc23)n1 returned FLuc inh inactive, NIH3T3 tox inactive, NPR1 antag inactive, GPT2 inh inactive and HEK293 tox inactive.
For COc1ccc(C2Cn3cnc(C(=O)N4CCC(C(=O)NCc5ccc(C)cc5)CC4)c3CO2)cc1 (centres undefined) the results were FLuc inh inactive, NIH3T3 tox inactive, NPR1 antag inactive, GPT2 inh inactive and HEK293 tox inactive.
O=C(NC(c1ccccc1)c1ccccc1)c1cnc2c(c1)N(C(=O)Cc1ccc(O)cc1)CCC2 was read as FLuc inh inactive, NIH3T3 tox inconclusive, NPR1 antag inactive, GPT2 inh inconclusive and HEK293 tox inactive.
For O=C(NC1CCCC1)C1CCCCN1Cc1ccc(-c2cccs2)cc1 (centres undefined) the results were NIH3T3 tox 40µM, GPT2 inh inactive and HEK293 tox 32µM.
For COc1ccccc1C(=O)N1CCC(N2C(=O)c3c(c(C)nn3-c3ccccc3)C2C)C1 (centres undefined) the results were NIH3T3 tox inconclusive and HEK293 tox 45µM.
Screening COc1cccc(C(=O)N2CCN(c3cc(-c4ccccc4)[nH]n3)CC2)c1OC returned FLuc inh inactive, NIH3T3 tox inconclusive, NPR1 antag inactive, GPT2 inh inactive and HEK293 tox inconclusive.
Screening CCOCC1(C)COc2ccc(C(=O)Nc3ccc(OC)nc3)cc2N1 (centres undefined) returned FLuc inh inconclusive, NIH3T3 tox inconclusive, NPR1 antag inactive, GPT2 inh inactive and HEK293 tox inconclusive.
For O=C1CO[C@H]2CCN(Cc3cccc(OC(F)(F)F)c3)CC[C@@H]2N1Cc1ccccc1 the results were FLuc inh inactive, NIH3T3 tox inconclusive, NPR1 antag inactive, GPT2 inh inactive and HEK293 tox 50µM.
O=C(Cc1ccc(Cl)cc1)N1CCC(c2n[nH]c(=O)n2-c2ccccc2)CC1 was read as FLuc inh inactive, NIH3T3 tox 32µM, NPR1 antag inactive, GPT2 inh inactive and HEK293 tox inactive.
For O=C(CCc1cc2n(n1)CCN(C(=O)c1ccc[nH]1)C2)N1CCOCC1 the results were FLuc inh inactive, NIH3T3 tox inactive, NPR1 antag inactive, GPT2 inh inactive and HEK293 tox inactive.
`O=c1n(-c2ccc(Cl)cc2)nc2n1CCN(Cc1ccc(C(F)(F)F)cc1)C2` gave NIH3T3 tox inconclusive, GPT2 inh inactive and HEK293 tox inconclusive.
Screening Cc1cc(C(=O)N2CCC3(CC2)c2[nH]c4ccccc4c2CCN3C)n(C)n1 returned FLuc inh inactive, NIH3T3 tox inactive, NPR1 antag inactive, GPT2 inh inactive and HEK293 tox 40µM.
For CCN(CC)C(=O)c1coc(COc2ccc3c(c2)C(c2ccc(C)cc2)N(C(=O)C2CC2)CC3)n1 (centres undefined) the results were FLuc inh inactive, NIH3T3 tox inconclusive, NPR1 antag inactive, GPT2 inh inactive and HEK293 tox 10µM.
`Fc1ccccc1CNc1cc(Cl)nc2ccnn12` gave FLuc inh inactive, NIH3T3 tox inconclusive, NPR1 antag inconclusive, GPT2 inh inconclusive and HEK293 tox 35µM.
`Cc1cc(CN2CCC(Cc3ccc(F)cc3)CC2)n(C)n1` gave FLuc inh inactive, NIH3T3 tox inconclusive, NPR1 antag inconclusive, GPT2 inh inactive and HEK293 tox 40µM.
`CCCS(=O)(=O)N1CCc2nn(CC3CC3)c(=O)n2CC1` gave FLuc inh inactive, NIH3T3 tox inactive, NPR1 antag inactive, GPT2 inh inactive and HEK293 tox inactive.
Screening COc1ccccc1-c1ccc2c(n1)CN(Cc1ccccc1C)C(=O)CO2 returned FLuc inh inactive, NIH3T3 tox inactive, NPR1 antag inactive, GPT2 inh inactive and HEK293 tox inconclusive.
Screening Cc1cc(C)cc(-c2ccc(CN3CCCC3C(=O)NCc3ccc(C(F)(F)F)cc3)cc2)c1 (centres undefined) returned NIH3T3 tox 35µM, GPT2 inh inactive and HEK293 tox 40µM.
`COc1cccc(NC(=O)c2cc3c(N(C)Cc4ccccc4)nc(C)cn3n2)c1` gave FLuc inh inactive, NIH3T3 tox inactive, NPR1 antag inactive, GPT2 inh inactive and HEK293 tox inactive.
Screening COc1ccc(Nc2ccnc(N3CCC(C(=O)N4CCN(Cc5ccccc5)CC4)CC3)n2)cc1 returned NIH3T3 tox inconclusive, GPT2 inh inactive and HEK293 tox 32µM.

Screens (PubChem)
